Measured values from PMC7862700, “An all-to-all approach to the identification of sequence-specific readers for epigenetic DNA modifications on cytosine”.

What was measured:
Assay in all cases: DAPPL (digital affinity profiling via proximity ligation, sequencing); 10 mM Tris-HCl pH 7.5, 50 mM NaCl, 1 mM DTT, 4% glycerol, room temperature, 30 min; GST-TFs on glutathione beads, 16-mer random dsDNA library, 0.1% formaldehyde crosslink after washing; high values mean tight binding
[1] = target: T1, FEV (Homo sapiens, UniProt Q99581 1-238); conditions: protein: recombinant; tags: N-terminal GST; dsDNA, one strand shown
T1 sequence: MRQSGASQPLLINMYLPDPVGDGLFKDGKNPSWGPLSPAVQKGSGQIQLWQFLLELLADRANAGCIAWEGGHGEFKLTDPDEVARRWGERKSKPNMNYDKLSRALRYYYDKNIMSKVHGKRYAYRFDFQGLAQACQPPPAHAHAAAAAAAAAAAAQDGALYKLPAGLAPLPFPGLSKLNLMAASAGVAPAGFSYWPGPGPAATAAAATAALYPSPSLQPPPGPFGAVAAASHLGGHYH
Outline: (§1)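 Human transcription factors fused to GST were expressed in yeast, captured on glutathione beads, given DNA barcodes and pooled with a GST-only negative control. Pools were incubated with 200 nmole of a 16-mer random double-stranded DNA library in Tris/NaCl/DTT/glycerol buffer at room temperature for 30 min. They were then washed, crosslinked with 0.1% formaldehyde, proximity-ligated (BsaI/T4 ligase, 1 h, 37 °C), PCR-amplified and sequenced on an Illumina NextSeq500. Binding signal is each 6-mer's read frequency for a factor divided by its frequency for the GST control.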

[2] = target: ETV5 (Homo sapiens, UniProt P41161 1-510); conditions: protein: recombinant; tags: N-terminal GST; dsDNA, one strand shown
Outline: as §1

[3] = target: HSF1 (Homo sapiens, UniProt Q00613 1-529); conditions: protein: recombinant; tags: N-terminal GST; chain copies: 3; dsDNA, one strand shown
Outline: as §1

[4] = target: T2, SPIC (Homo sapiens, UniProt Q8N5J4 1-248); conditions: protein: recombinant; tags: N-terminal GST; dsDNA, one strand shown
T2 sequence: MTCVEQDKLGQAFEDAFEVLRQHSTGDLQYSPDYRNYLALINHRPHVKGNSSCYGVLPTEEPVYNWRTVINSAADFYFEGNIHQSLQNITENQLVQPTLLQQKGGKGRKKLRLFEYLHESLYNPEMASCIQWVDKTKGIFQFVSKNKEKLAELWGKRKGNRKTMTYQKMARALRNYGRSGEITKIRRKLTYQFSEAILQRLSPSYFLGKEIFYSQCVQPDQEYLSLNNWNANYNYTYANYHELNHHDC
Outline: as §1

[5] = target: ELF4 (Homo sapiens, UniProt Q99607 1-663); conditions: protein: recombinant; tags: N-terminal GST; dsDNA, one strand shown
Outline: as §1

[6] = target: T3, ELK4 (Homo sapiens, UniProt P28324-2 1-405); conditions: protein: recombinant; tags: N-terminal GST; dsDNA, one strand shown
T3 sequence: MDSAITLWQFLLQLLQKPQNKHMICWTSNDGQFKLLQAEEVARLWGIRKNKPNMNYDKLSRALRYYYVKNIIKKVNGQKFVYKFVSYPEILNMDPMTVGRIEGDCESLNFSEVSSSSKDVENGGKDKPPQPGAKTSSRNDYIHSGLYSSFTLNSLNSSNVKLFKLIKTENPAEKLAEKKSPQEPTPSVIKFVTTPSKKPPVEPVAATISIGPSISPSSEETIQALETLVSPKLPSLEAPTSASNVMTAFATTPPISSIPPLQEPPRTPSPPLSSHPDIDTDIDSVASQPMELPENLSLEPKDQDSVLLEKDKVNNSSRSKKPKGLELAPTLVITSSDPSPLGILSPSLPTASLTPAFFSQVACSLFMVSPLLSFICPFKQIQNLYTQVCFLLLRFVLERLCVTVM
Outline: as §1

[7] = target: T4, ETV2 (Homo sapiens, UniProt O00321 1-342); conditions: protein: recombinant; tags: N-terminal GST; dsDNA, one strand shown
T4 sequence: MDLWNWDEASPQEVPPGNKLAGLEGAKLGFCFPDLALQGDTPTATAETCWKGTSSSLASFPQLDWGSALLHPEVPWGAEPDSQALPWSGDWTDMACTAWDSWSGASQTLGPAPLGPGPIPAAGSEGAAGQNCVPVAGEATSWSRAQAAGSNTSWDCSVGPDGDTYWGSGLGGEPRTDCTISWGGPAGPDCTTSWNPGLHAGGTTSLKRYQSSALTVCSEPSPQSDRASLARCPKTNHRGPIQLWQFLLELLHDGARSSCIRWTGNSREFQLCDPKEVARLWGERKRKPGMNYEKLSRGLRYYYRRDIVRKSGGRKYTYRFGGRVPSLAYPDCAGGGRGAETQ
Outline: as §1

[8] = target: T5, ELF3 (Homo sapiens, UniProt P78545 1-371); conditions: protein: recombinant; tags: N-terminal GST; dsDNA, one strand shown
T5 sequence: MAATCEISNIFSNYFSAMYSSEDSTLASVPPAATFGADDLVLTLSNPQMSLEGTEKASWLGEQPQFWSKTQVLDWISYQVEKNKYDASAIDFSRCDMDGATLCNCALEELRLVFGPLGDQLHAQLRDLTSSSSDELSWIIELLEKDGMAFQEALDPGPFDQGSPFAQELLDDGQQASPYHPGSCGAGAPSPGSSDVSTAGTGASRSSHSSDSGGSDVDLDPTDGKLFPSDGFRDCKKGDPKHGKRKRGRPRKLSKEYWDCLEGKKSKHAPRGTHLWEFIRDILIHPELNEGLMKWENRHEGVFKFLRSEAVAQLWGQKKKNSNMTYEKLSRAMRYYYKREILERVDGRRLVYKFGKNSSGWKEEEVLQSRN
Outline: as §1

[9] = target: CRX (Homo sapiens, UniProt O43186 1-299); conditions: protein: recombinant; tags: N-terminal GST; dsDNA, one strand shown
Outline: as §1

[10] = target: ETV1 (Homo sapiens, UniProt P50549 1-477); conditions: protein: recombinant; tags: N-terminal GST; dsDNA, one strand shown
Outline: as §1

[11] = target: T6, ERF (Homo sapiens, UniProt P50548 1-548); conditions: protein: recombinant; tags: N-terminal GST; dsDNA, one strand shown
T6 sequence: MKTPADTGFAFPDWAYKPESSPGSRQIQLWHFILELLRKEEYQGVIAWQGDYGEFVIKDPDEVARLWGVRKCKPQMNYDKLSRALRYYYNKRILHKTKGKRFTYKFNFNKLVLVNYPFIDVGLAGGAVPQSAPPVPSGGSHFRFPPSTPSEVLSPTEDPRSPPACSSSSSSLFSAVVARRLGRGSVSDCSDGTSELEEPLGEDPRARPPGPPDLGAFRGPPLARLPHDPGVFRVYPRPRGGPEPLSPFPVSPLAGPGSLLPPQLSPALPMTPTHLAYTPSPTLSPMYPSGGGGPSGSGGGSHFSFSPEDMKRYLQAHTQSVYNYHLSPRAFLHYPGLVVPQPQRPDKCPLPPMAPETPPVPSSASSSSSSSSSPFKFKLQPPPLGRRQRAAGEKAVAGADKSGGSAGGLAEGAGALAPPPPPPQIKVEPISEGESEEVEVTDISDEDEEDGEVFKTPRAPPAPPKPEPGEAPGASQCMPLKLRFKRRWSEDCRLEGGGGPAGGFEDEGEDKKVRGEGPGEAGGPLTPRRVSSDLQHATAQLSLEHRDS
Outline: as §1

[12] = target: T7, ETV3L (Homo sapiens, UniProt Q6ZN32 1-361); conditions: protein: recombinant; tags: N-terminal GST; dsDNA, one strand shown
T7 sequence: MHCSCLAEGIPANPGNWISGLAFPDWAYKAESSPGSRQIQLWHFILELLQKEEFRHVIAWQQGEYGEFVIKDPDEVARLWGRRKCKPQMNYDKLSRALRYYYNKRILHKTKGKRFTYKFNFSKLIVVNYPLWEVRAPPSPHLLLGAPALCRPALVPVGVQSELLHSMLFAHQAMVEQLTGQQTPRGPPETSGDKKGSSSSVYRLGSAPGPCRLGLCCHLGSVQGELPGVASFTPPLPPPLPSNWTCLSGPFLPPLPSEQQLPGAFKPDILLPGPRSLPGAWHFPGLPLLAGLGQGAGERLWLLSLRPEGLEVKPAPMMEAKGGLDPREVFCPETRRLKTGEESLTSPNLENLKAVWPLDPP
Outline: as §1

[13] = target: T8, ETS2 (Homo sapiens, UniProt P15036 1-469); conditions: protein: recombinant; tags: N-terminal GST; dsDNA, one strand shown
T8 sequence: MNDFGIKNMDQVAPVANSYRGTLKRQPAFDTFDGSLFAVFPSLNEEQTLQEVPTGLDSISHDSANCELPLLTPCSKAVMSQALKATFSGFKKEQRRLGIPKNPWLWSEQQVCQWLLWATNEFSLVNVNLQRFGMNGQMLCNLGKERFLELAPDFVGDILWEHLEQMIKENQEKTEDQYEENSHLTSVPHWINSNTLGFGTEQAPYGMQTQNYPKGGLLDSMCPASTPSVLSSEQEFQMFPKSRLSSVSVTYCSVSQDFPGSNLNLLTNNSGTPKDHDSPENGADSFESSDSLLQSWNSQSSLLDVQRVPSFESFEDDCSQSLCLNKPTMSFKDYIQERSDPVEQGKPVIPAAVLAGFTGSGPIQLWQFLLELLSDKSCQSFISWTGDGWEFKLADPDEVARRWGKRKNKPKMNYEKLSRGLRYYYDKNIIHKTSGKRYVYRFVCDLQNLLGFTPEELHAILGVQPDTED
Outline: as §1

[14] = target: T9, SPDEF (Homo sapiens, UniProt O95238 1-335); conditions: protein: recombinant; tags: N-terminal GST; dsDNA, one strand shown
T9 sequence: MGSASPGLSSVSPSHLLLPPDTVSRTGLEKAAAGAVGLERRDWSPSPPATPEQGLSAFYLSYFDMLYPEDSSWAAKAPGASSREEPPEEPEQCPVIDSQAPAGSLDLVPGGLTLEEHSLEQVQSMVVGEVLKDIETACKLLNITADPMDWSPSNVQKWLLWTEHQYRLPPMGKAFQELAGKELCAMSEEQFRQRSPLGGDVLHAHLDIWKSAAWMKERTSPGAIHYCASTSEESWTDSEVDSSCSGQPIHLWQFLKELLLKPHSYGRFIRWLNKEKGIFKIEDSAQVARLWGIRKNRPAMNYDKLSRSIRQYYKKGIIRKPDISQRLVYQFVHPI
Outline: as §1

[15] = target: T10, ETV7 (Homo sapiens, UniProt Q9Y603 1-341); conditions: protein: recombinant; tags: N-terminal GST; dsDNA, one strand shown
T10 sequence: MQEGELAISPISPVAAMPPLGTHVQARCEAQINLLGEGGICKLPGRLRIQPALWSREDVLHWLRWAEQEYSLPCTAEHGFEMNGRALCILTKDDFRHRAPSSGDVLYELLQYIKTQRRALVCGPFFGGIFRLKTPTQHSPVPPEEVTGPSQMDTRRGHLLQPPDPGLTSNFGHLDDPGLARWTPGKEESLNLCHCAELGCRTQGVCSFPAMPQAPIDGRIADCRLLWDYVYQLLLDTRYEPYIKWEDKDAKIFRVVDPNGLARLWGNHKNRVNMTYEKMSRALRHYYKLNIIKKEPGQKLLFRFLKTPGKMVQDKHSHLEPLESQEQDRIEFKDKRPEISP
Outline: as §1

[16] = target: T11, ELF5 (Homo sapiens, UniProt Q9UKW6-2 1-255); conditions: protein: recombinant; tags: N-terminal GST; dsDNA, one strand shown
T11 sequence: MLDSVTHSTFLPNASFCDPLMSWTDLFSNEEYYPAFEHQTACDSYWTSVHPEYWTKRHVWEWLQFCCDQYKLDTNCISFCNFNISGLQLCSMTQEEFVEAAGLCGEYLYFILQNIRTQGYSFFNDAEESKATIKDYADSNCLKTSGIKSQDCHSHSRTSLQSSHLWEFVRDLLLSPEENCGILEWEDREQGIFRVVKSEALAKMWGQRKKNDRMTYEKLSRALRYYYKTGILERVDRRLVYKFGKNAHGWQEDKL
Outline: as §1

[17] = target: T12, ETV3 (Homo sapiens, UniProt P41162-2 1-143); conditions: protein: recombinant; tags: N-terminal GST; dsDNA, one strand shown
T12 sequence: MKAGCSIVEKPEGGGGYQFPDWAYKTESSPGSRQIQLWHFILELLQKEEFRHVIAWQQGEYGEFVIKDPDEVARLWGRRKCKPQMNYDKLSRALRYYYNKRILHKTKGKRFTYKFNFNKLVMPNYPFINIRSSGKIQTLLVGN
Outline: as §1

[18] = target: ETV6 (Homo sapiens, UniProt P41212 1-452); conditions: protein: recombinant; tags: N-terminal GST; dsDNA, one strand shown
Outline: as §1

Chain of CRX (O43186 whole entry): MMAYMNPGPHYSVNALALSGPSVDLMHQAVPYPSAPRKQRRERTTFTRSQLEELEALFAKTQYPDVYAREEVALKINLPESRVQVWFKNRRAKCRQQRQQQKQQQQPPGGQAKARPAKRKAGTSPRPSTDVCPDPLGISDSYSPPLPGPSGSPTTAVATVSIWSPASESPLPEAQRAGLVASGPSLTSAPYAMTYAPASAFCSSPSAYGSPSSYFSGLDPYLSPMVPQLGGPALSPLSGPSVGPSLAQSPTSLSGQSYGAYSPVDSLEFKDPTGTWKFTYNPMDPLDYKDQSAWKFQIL
Chain of ETV1 (P50549 whole entry): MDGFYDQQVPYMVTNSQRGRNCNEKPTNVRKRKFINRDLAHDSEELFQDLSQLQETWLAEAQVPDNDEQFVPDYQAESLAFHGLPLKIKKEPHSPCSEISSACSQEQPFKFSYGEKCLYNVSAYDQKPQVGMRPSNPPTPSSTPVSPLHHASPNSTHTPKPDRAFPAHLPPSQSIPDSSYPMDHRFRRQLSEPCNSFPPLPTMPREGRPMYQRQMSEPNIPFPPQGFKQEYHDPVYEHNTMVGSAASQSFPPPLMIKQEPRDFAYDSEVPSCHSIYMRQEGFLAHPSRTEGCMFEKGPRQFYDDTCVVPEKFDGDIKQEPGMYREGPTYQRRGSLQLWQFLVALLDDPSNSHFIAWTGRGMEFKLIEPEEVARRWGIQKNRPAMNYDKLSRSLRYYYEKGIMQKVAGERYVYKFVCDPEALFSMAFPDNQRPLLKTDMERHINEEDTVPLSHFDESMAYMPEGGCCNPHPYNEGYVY
Chain of ETV5 (P41161 whole entry): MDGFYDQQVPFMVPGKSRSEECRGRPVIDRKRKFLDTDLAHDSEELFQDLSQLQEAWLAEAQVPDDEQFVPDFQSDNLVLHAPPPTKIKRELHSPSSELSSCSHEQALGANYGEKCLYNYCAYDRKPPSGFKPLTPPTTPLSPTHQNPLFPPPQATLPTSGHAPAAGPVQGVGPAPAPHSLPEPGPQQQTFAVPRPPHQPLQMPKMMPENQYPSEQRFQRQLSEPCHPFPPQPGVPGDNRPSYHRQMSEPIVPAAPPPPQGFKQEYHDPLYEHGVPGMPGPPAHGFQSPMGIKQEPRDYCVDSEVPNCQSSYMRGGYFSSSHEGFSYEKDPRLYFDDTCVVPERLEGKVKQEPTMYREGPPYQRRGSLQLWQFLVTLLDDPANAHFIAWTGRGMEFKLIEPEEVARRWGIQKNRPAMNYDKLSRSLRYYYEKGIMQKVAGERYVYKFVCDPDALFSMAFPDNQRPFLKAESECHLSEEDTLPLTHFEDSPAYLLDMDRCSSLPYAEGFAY
Chain of ETV6 (P41212 whole entry): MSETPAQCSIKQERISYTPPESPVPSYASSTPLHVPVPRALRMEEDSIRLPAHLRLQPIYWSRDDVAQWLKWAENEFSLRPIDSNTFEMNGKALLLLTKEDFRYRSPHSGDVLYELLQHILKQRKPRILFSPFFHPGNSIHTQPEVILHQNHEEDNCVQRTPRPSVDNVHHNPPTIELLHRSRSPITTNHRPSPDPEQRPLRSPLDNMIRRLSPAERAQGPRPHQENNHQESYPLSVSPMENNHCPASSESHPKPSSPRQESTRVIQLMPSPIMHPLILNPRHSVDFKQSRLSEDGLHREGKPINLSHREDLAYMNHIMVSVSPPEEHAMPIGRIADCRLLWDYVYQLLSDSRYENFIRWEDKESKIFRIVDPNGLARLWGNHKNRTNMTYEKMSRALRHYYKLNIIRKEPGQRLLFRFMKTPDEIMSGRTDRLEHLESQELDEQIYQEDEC
Chain of HSF1 (Q00613 whole entry): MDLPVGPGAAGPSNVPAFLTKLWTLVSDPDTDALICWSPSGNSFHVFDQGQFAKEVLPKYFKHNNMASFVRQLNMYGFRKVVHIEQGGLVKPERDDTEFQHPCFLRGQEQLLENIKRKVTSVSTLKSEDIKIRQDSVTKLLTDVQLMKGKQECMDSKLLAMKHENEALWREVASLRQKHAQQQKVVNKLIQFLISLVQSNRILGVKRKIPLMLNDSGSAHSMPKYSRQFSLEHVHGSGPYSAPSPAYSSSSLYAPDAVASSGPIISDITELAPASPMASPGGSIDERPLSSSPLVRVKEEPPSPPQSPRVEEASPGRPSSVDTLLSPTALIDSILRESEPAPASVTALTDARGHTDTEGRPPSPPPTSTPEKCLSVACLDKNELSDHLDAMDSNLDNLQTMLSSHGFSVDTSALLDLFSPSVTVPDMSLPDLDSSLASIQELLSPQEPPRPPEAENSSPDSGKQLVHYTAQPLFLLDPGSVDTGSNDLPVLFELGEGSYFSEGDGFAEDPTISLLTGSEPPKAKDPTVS
Chain of ELF4 (Q99607 whole entry): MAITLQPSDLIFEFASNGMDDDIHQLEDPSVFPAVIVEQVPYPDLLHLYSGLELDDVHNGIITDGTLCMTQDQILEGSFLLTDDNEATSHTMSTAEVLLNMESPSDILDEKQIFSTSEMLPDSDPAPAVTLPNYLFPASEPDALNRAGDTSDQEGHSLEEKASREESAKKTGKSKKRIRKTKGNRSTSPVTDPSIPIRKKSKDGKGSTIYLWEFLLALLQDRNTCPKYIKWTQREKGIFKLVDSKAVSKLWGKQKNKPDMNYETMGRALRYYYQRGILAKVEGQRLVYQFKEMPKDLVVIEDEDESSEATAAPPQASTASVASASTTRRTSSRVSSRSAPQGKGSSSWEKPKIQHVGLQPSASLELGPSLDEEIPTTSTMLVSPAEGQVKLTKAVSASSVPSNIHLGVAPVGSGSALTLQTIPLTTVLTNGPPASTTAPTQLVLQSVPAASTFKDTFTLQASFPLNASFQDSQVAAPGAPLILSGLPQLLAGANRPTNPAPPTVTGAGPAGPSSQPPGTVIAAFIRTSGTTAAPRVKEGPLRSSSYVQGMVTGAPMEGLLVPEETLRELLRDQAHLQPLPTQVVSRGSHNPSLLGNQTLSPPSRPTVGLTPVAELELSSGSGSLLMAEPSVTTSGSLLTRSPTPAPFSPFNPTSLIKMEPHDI

Sequence	binding signal [1]	binding signal [2]	binding signal [3]	binding signal [4]	binding signal [5]	binding signal [6]	binding signal [7]	binding signal [8]	binding signal [9]	binding signal [10]	binding signal [11]	binding signal [12]	binding signal [13]	binding signal [14]	binding signal [15]	binding signal [16]	binding signal [17]	binding signal [18]
TTCCGG	8.68 fold enrichment (6-mer frequency, TF over GST control)	6.4 fold enrichment (6-mer frequency, TF over GST control)	1.93 fold enrichment (6-mer frequency, TF over GST control)	5.6 fold enrichment (6-mer frequency, TF over GST control)	5.4 fold enrichment (6-mer frequency, TF over GST control)	4.67 fold enrichment (6-mer frequency, TF over GST control)	5.78 fold enrichment (6-mer frequency, TF over GST control)	5.14 fold enrichment (6-mer frequency, TF over GST control)	1.33 fold enrichment (6-mer frequency, TF over GST control)	6.12 fold enrichment (6-mer frequency, TF over GST control)	4.81 fold enrichment (6-mer frequency, TF over GST control)	5.36 fold enrichment (6-mer frequency, TF over GST control)	6 fold enrichment (6-mer frequency, TF over GST control)	6.57 fold enrichment (6-mer frequency, TF over GST control)	5.39 fold enrichment (6-mer frequency, TF over GST control)	8.59 fold enrichment (6-mer frequency, TF over GST control)	6.28 fold enrichment (6-mer frequency, TF over GST control)	6.93 fold enrichment (6-mer frequency, TF over GST control)
TAAGTT	1.24 fold enrichment (6-mer frequency, TF over GST control)	1.37 fold enrichment (6-mer frequency, TF over GST control)	1.45 fold enrichment (6-mer frequency, TF over GST control)	1.36 fold enrichment (6-mer frequency, TF over GST control)	1.34 fold enrichment (6-mer frequency, TF over GST control)	1.22 fold enrichment (6-mer frequency, TF over GST control)	1.25 fold enrichment (6-mer frequency, TF over GST control)	1.09 fold enrichment (6-mer frequency, TF over GST control)	1.94 fold enrichment (6-mer frequency, TF over GST control)	1.34 fold enrichment (6-mer frequency, TF over GST control)	1.18 fold enrichment (6-mer frequency, TF over GST control)	1.4 fold enrichment (6-mer frequency, TF over GST control)	1.38 fold enrichment (6-mer frequency, TF over GST control)	1.42 fold enrichment (6-mer frequency, TF over GST control)	1.36 fold enrichment (6-mer frequency, TF over GST control)	1.29 fold enrichment (6-mer frequency, TF over GST control)	1.27 fold enrichment (6-mer frequency, TF over GST control)	1.49 fold enrichment (6-mer frequency, TF over GST control)
